15-hLO inh = 15-hLO (ALOX15) enzyme inhibition. Potency, µM (doses to about 57.1 µM), without a hit: at the highest dose activity change, negative = inhibition, usual class: inhibitors. 74,000 compounds, 1.4% hits. P16050. purified 15hLO-1, xylenol orange hydroperoxide absorbance; note: % is set by controls: 0 for no effect and ±100 for the full control effect; nearly all actives have a fitted effect of over 55% in size
Target sequence (P16050 whole entry, looked up): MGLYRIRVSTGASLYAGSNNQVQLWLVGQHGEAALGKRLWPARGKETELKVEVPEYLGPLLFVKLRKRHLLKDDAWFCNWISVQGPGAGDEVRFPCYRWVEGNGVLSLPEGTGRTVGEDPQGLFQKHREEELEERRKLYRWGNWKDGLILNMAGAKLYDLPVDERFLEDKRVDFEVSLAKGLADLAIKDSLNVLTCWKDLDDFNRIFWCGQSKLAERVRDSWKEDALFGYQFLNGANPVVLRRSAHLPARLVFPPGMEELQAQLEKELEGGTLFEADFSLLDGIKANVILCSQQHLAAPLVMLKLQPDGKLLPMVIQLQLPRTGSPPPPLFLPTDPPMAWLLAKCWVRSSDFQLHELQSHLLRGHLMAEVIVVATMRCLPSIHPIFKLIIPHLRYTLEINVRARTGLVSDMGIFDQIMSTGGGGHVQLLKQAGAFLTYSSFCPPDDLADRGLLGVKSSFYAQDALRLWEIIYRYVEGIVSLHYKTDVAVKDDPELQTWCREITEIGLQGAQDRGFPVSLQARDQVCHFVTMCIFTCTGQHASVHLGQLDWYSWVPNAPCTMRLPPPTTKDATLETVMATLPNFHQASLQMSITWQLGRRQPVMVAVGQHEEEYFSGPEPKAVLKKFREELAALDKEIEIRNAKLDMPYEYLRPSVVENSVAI
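Readout: Fe(III)-xylenol orange absorbance, 573-to-405 nm ratio as reaction progress. Enzyme 40 nM purified human 15hLO-1, substrate 50 uM arachidonic acid, 6 min RT after 15 min compound preincubation; Hepes pH 7.5 buffer with Triton X-100.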
GBA activity = alters purified human glucocerebrosidase activity; Potency, µM; 48,000 compounds, 1.1% hits; purified enzyme, resorufin glucoside fluorescence (screen aimed at inhibitors), 20 min; in the data active = potency below about 15 µM; inconclusive = mostly about 16 µM to 33 µM;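 note: the screen sought inhibitors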
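Wild-type enzyme at 0.2 nM final in 50mM citric acid/KH2PO4, 10mM sodium taurocholate, 0.01% tween-20, pH 5.9, with resorufin beta-D-glucopyranoside at 30 uM final. Compounds titrated, 20 min at RT, red fluorescence read; AC50 from titration.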
Tau filament bind = binds recombinant human tau filaments; P10636; recombinant tau filaments, thioflavin S fluorescence, 15 h; filaments grown with octadecylsulfate alongside compound; Potency, µM (doses to about 57.1 µM), without a hit: at the top dose activity change, negative = inhibition; 71,000 compounds, 2% hits; AID 596;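 note: % is set by controls: 0 for no effect and ±100 for the full control effect; actives lower thioflavin S fluorescence by blocking filaments or displacing dye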
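Read-out: ThS fluorescence, 450 nm excitation/510 nm emission; lower signal marks blocked filament formation or displaced dye. Tau at 1 uM with 30 uM ODS, 10 uM ThS, 5 mM DTT, 100 mM NaCl, 10 mM HEPES pH 7.4; 15 h, 37 C.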
USP2a inhib = inhibitors of human ubiquitin-specific protease USP2a. O75604. USP2a enzymatic assay, qHTS inhibition. Potency, µM (top dose mostly 38.3 µM), without a hit: at the top dose activity change, negative = inhibition, usual class: inhibitors. 60,000 compounds, 0.1% hits. AID 927; note: nearly all actives have a fitted effect of over 60% in size
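20 nM USP2 core + cpd, 30 min RT; add 20 nM Ub-PLA2/20 uM NBD C6-HPC; read Ex460/Em535 at 0 h and 2.5 h. Normalized to NEM; qHTS curve fit/classification.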
PK Bst = modulators of Bacillus stearothermophilus pyruvate kinase; purified pyruvate kinase, luminescence ATP production; ribose 5-phosphate activator present at AC10; Potency, µM; 51,000 compounds, 1.2% hits; in the data active = potency below about 11 µM; inconclusive = mostly about 12 µM to 25 µM;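 the screen sought inhibitors and activators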;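 note: scaled between full activation by ribose 5 phosphate and full inhibition by luteolin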
Hsp90 Hop PPI = changes Hsp90-Hop TPR2A binding signal, up or down | AlphaScreen TPR2A-His6 binding biotin-Hsp90 C-terminal peptide | Potency, µM (highest dose often 57 µM), for inactives: top-dose activity change, negative = inhibition | 71,000 compounds, 0.44% hits | AID 595; active = well fitted curve in either direction with a large enough effect; inconclusive = small, poorly fitted or top-dose-only effect, or another doubt; note: % is set by controls: 0 for no effect and ±100 for the full control effect
* marks the source's active call; other numbers are inactive results; i = inactive; ? = inconclusive; / = not tested or not shown; [ ] = remark or other dose. A selection: hits, their analogues and other compounds. The true share with any hit is near 4.6%. Unless noted, calls come from the whole dose curve; as a rule, active = well fitted curve in the direction sought with a large enough effect; inconclusive = small, poorly fitted or top-dose-only effect, or another doubt; inactive = no such curve, though single readings can be large; an effect the other way counts as inactive or inconclusive. Potency is the fitted concentration of half-maximal effect.

SMILES	15-hLO inh	GBA activity	Tau filament bind	USP2a inhib	PK Bst	Hsp90 Hop PPI
Nc1ccc(O)cc1	?	/	16µM*	/	/	-7%
Cc1ccc2cc(CN(Cc3ccc4c(c3)OCO4)Cc3nnnn3Cc3ccco3)c(=O)[nH]c2c1C	25µM*	>77	41%	265%	>57	-9%
N#Cc1cc2c(nc1SCc1cccnc1)CCCC2	16µM*	>77	11%	-16%	>57	4%
COc1ccc(N/C(C)=C2/C(=O)C(=O)N(CCO)C2c2ccc(Br)cc2)cc1 (stereo unspecified)	-6%	>77	16µM*	23%	>57	-7%
COc1ccc2[nH]cc(CCNc3ccnc(-c4cccc(C#N)c4)n3)c2c1	8%	/	-22%	?	/	-17%
Cc1cc(C(=O)CSc2nc3ccccc3o2)c(C)n1C1CC1	?	14*	6%	7%	>57	?
Cc1csc(SCC(=O)c2ccc(S(=O)(=O)N3CCOCC3)cc2)n1	20µM*	>77	-9%	5%	>57	-7%
COc1ccc2nc(NC(=O)C3CCCN(S(=O)(=O)c4cccc5nonc45)C3)sc2c1 (stereo unspecified)	?	>77	10µM*	28%	>57	-28%
CC1(C)OCC(CSC2=C(SCC3COC(C)(C)O3)C(=O)c3ncccc3C2=O)O1 (stereo unspecified)	?	/	16µM*	/	/	16µM*
O=C(CN1C(=O)c2cccc3cccc1c23)NCc1ccc2c(c1)OCO2	-7%	>77	84%	11%	2.8*	1%
O=C1c2ccccc2S(=O)(=O)N1Cc1nnc(-c2ccccc2Br)o1	-18%	>77	-14%	30%	/	3%
COC(=O)c1cc2c(cc1Cl)SC(=NCCCN1CCOCC1)NS2(=O)=O	-14%	8.3*	3%	3%	>57	-4%
COc1ccc2cc(C(=O)NCc3ccco3)c(=O)oc2c1	1%	?	-6%	9%	/	-1%
O=C(Nc1ccccc1F)C1CCCN(S(=O)(=O)c2cccc3cccnc23)C1 (stereo unspecified)	-3%	/	-5%	/	/	-1%
COc1ccc(C2CC(C(F)(F)F)n3nc(CO)c(Cl)c3N2)cc1OC (stereo unspecified)	-3%	5.9*	3%	-3%	>57	0%
COc1ccc(-c2cc(C(=O)NCCN3CCOCC3)c3ccccc3n2)cc1	-7%	/	-4%	10%	i	0%
CCc1nc2scc(-c3ccccc3)c2c(=O)n1N	20µM*	>77	3%	24%	?	-2%
O=C(Nc1ccccc1C(=O)N1CCCCCC1)c1cccc(S(=O)(=O)N2CCOCC2)c1	5%	>77	-4%	7%	>57	1%
Cc1ccc(C2C3=C(CC(C)(C)CC3=O)Nc3[nH]c(=S)[nH]c(=O)c32)cc1 (stereo unspecified)	20µM*	/	8%	?	>57	-12%
Cc1ccc(C(=O)Nc2ccc3c(c2)nc2n3CCSC2)cc1	7%	/	-2%	72%	?	-2%
O=S(=O)(O)c1ccc(N=Nc2ccccc2)cc1	6%[11.4 µM]	/	3%[11.4 µM]	/	/	-3%[11 µM]
COc1ccc(N2CCN(c3oc(COc4ccc(Cl)cc4)nc3C#N)CC2)cc1	/	/	/	/	>26	/
COc1cccc(C(=O)Cn2c(N3CCCCC3)nc3c2c(=O)n(C)c(=O)n3C)c1	-1%	>77	-3%	10%	>57	-5%
CN(C)C(=O)c1ccc(-c2nccc(NCc3cccnc3)n2)cc1	-3%	/	-2%	-4%	/	-1%
COc1ccc(-c2cn3cc(Cl)ccc3n2)cc1OC	-8%	2.8*	21%	-5%	i	-1%
O=[N+]([O-])c1cc(N(CCO)CCO)ccc1NCCO	-21%	/	-13%	/	/	-21%
O=C(Oc1cccc2cccnc12)c1ccc(Br)o1	25%	>77	-7%	?	i	25µM*
CCOc1ccccc1OCC(=O)Nc1ccc(S(=O)(=O)Nc2nc(C)cc(C)n2)cc1	-16%	>77	25%	24%	>57	-2%
CCCCn1nc(NC(=O)c2cccs2)c2cc3cc(OC)ccc3nc21	?	i	67%	20%	/	20µM*

Screening results deposited in PubChem BioAssay by National Center for Advancing Translational Sciences (NCATS).
